Screening results as filed in PubChem BioAssay.
PostGolgi ctrl – growth inhibition of yeast control strain, primary screen, counter-screen for post-Golgi transport modulator project; efflux-deficient yeast background strain, growth absorbance A615, 16 h; inhibition, % at 10 µM; hit rate 5% among 98,000; AID 738, 2007
Pyk2 oligo antag – antagonists of Pyk2 self-association, primary screen, Q293 cells, FERM NanoBiT luminescence, HTS; hits give low values; z-score (the deposit names both 25 µM and 10 µM); hit rate 0.83% among 99,000; AID 1347419, 2020;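 active = Z-score of -3 or lower, scaled per plate to the spread of control and sample wells; inactive = z-score above -3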;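 note: negative z-score means lost luminescence so less FERM oligomerization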
Target sequence (Q14289 whole entry, looked up): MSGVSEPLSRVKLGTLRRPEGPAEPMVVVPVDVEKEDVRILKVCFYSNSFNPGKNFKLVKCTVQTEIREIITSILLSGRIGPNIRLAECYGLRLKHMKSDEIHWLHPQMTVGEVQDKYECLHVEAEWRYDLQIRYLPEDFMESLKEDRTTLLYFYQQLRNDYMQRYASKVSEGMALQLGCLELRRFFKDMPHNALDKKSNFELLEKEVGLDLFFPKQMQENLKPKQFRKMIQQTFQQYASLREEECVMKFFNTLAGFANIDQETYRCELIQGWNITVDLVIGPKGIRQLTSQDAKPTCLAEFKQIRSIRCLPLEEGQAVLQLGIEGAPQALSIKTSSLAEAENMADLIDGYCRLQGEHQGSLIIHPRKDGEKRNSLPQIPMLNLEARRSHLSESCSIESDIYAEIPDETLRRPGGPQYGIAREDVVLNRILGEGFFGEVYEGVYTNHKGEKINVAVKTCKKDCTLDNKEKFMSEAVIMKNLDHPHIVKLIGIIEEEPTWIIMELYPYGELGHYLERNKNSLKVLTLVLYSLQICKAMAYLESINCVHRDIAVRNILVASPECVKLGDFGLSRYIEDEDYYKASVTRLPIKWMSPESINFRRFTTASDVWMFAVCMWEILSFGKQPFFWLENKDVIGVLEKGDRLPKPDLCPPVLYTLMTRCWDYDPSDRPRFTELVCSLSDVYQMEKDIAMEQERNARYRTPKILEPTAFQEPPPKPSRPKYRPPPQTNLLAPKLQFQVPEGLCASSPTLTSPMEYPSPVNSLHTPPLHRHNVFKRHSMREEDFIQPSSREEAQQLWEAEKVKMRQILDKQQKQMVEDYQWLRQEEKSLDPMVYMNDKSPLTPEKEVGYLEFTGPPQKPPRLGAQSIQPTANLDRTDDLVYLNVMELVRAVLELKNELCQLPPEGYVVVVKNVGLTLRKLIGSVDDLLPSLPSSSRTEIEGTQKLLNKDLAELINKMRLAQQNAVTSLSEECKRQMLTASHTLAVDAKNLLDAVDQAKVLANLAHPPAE
Cav32 inh – Cav3.2 calcium influx blockers – cell-based, Fluo-4 calcium fluorescence, FDSS, MLSMR library, primary screen. Voltage-dependent T-type calcium channel subunit alpha-1H (Homo sapiens), O95180. Cav3.2-expressing cells; hits give low values. B-score at 10 µM. hit rate 4% among 100,000. AID 449739, 2010;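 active = single-dose well whose peak fluorescence ratio is a statistical outlier from its plate by either plate-standardised score or position-corrected B-score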
PostGolgi yeast – phenotypic screen on post-Golgi transport, primary screen; post-Golgi transport phenotypic cell assay; inhibition, % at 10 µM; hit rate 0.9% among 98,000;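 note: yeast cells grown in 1536-well plates; yeast grown about 18 h at 30C before absorbance read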
A number is an active result; – = inactive; · = no result shown. In the library only some 8% were active in any assay of this set; here they are far more common. Cut-off read from the data, not from the text of the source, unless noted: active = inhibition above about 30%; inactive = the rest.

SMILES | PostGolgi ctrl | Pyk2 oligo antag | Cav32 inh | PostGolgi yeast
CCCOc1ccccc1Cn1c(=O)oc2ccc(C)cc21 | – | – | -5.58 | –
CC(=O)Nc1ccc(S(=O)(=O)N(c2cccnc2)S(=O)(=O)c2ccc(NC(C)=O)cc2)cc1 | · | – | – | ·
C=CCn1c(SCc2ccccc2C#N)nnc1-c1cc(Br)ccc1O | 52 | – | – | –
N#Cc1cccc(NC(=O)COc2ccc(-n3ccnc3)cc2)c1 | – | – | – | –
O=C(Nc1cnn(Cc2ccc(Cl)cc2Cl)c1)c1noc2c1CCCC2 | 33 | · | – | –
C=CCSc1nc(N)c2c(C)c(C)sc2n1 | – | – | – | –
COCCN(C(=O)CSc1nnc(Nc2ccccc2F)s1)c1c(N)n(Cc2ccccc2)c(=O)[nH]c1=O | – | – | – | –
CCCC(=O)Nc1ccc(NC(=O)c2ccccc2Cl)nc1 | – | – | – | –
COc1ccc(C2(CN(C(C)=O)C(C)=O)CCCC2)cc1OC | 39 | – | – | –
O=C(C1CCN(S(=O)(=O)c2cccs2)CC1)N1CCc2ccccc2C1 | – | – | – | –
CCOC(=O)CSc1nnc(CSc2nc3sc4c(c3c(=O)[nH]2)CCCC4)n1-c1ccccc1 | – | – | -6 | –
O=C(CCc1ccccc1)N1CCN(c2ccc(Cl)cc2)CC1 | – | – | -5 | –
COc1ccc(-c2cc(C(=O)O)c3c(C)nn(-c4ccccn4)c3n2)cc1 | – | · | · | –
COc1ccc(CN(C(=O)c2cccs2)C(C(=O)NC2CCCCC2)c2ccc3ncccc3c2)cc1 (stereo not given) | – | -3.1 | · | –
CCCNC(=O)Cn1cnc2sc(C(=O)NCCN(CC)CC)c(C)c2c1=O | – | – | · | –
Cc1c([C@H]2[C@@H](CC#N)C2(C)C)c2ccccc2n1C | – | – | – | –
O=C(O)c1ccccc1-c1ccccc1C(=O)NCc1ccco1 | – | – | · | –
CC(C)n1c(NCCc2ccccc2)nc2c1c(=O)n(C)c(=O)n2C | · | – | – | ·
CCCC(=O)Nc1cnc(NC(=O)c2cccc(F)c2)cc1C | – | – | – | –
Cc1ccc(C(=O)NCc2ccco2)cc1S(=O)(=O)Nc1cccc(Cl)c1 | – | – | -5.96 | –
Oc1ccc(Br)cc1CNn1cnnc1 | – | – | -3.8 | –
CC12CCC(C(=O)NCc3cccnc3)(OC1=O)C2(C)C (stereo not given) | – | – | – | –
Cc1nc(-c2ccc(Cl)cc2)sc1C1(C)CC(c2cccc(F)c2)=NO1 (stereo not given) | · | · | – | ·
Cc1cccc(CS(=O)(=O)Cc2ccc(C(=O)NCCCN3CCCC3)o2)c1 | – | – | – | 33
CCn1c(O)c(C=NC2CCCC2)sc1=S | – | – | – | –
SMILES | PostGolgi ctrl | Pyk2 oligo antag | Cav32 inh | PostGolgi yeast
CCC(=O)N1N=C(c2ccc(NS(C)(=O)=O)cc2)CC1c1ccc(C)cc1 (stereo not given) | – | – | – | –
CC(C)CN(CC(C)C)C(=O)Cc1coc2ccc3ccccc3c12 | – | – | -4.9 | –
COc1cc(OC)cc(OCC(O)Cn2ccnc2)c1 (stereo not given) | – | – | – | –
Cc1cc(C)cc(NCC(=O)Nc2c(C)cccc2C)c1 | 37 | – | – | –
O=C(NC1CCCCC1)C(c1ccc2ncccc2c1)N(Cc1ccccc1)C(=O)c1cccs1 (stereo not given) | – | -4 | – | –
c1ccc(-c2nnc3sc(Cc4cccs4)nn23)cc1 | 30 | – | – | –
COc1ccc(-c2cc3ccccc3n2CC(O)CN2CCC(C)CC2)cc1 (stereo not given) | · | · | – | ·
COc1c2c(c(C)c3c1C(=O)OC3)O[C@@]1(C)CC[C@@]3(O)C(C)(C)OC(=O)CC[C@]3(C)[C@H]1C2 | · | · | – | ·
O=C(Cn1cnc2ccc(Cl)cc2c1=O)c1cccs1 | – | – | – | –
COc1cccc(Nc2nc(N)nc(-c3oc4ccccc4c3C)n2)c1 | 77 | – | – | –
Cc1ccc(-n2c3c(c(=O)[nH]c2=O)C(C(F)(F)F)(C(F)(F)F)NC(=O)N3)cc1 | – | – | – | –
COC(=O)C1CSC(C(=O)OC)N1C(=O)CN1CC(C)OC(C)C1 (stereo not given) | – | – | – | –
C#C[C@]1(O)CC[C@H]2[C@@H]3CCc4cc(O)ccc4[C@H]3CC[C@@]21C | · | · | – | ·
COc1cccc(C(=O)Nc2ccc(Cl)c(C(F)(F)F)c2)c1 | – | – | -5.1 | –
Cc1nc(N2CCC(C)CC2)c2oc3ccccc3c2n1 | 30 | – | – | –
CCCSc1nc(NCc2ccco2)c2c3c(sc2n1)COC(C)(C)C3 | 47 | – | -5.6 | –
Cc1ccc2c(c1)[nH]c1c(N3CCN(Cc4ccccc4)CC3)ncnc12 | – | – | -4.9 | –
N#Cc1c(N2CCCCC2)nc(N2CCCCC2)c2c1CCN(Cc1ccccc1)C2 | – | – | – | –
CCn1c(SCc2nc(-c3ccccc3)no2)nnc1-c1cccs1 | – | – | – | –
CC(C)CC(NC(=O)C(COC(C)(C)C)NC(=O)C(Cc1ccc(O)cc1)NC(=O)C(CO)NC(=O)C(Cc1c[nH]c2ccccc12)NC(=O)C(Cc1cnc[nH]1)NC(=O)C1CCC(=O)N1)C(=O)N[C@@H](CCCN=C(N)N)C(=O)N1CCCC1C(=O)NNC(N)=O (stereo not given in full) | · | · | – | ·
C=CCSc1nc(C)cc(/C=C\c2ccccc2)c1C#N | – | – | – | –
CCCn1c(SCc2ccccc2)nc2c1c(=O)[nH]c(=O)n2C | 50 | – | – | –
CCCSc1nc(C)cc(C)c1C(N)=O | – | – | – | –
CCOC(=O)C1=C(C)n2c(s/c(=C/c3cccc([N+](=O)[O-])c3)c2=O)=NC1c1ccc(O)c(OC)c1 (stereo not given) | 39 | – | – | 61
Cc1noc(C)c1CSc1nc2sc(C)c(C)c2c(=O)n1C1CCCC1 | – | – | -5.77 | –
SMILES | PostGolgi ctrl | Pyk2 oligo antag | Cav32 inh | PostGolgi yeast
COc1nnc(-c2ccc(N3CCCCC3)c(N)c2)c2ccccc12 | · | – | -6.9 | ·
CCc1nnc(NC(=O)c2ccc(S(=O)(=O)N(CC)Cc3ccccc3)cc2)o1 | – | – | -4.4 | –
COc1ccc(NC(=O)c2cc(S(=O)(=O)N3CCS(=O)(=O)CC3)ccc2Cl)cc1 | – | – | – | –
O=C(c1cccc(-n2cnnn2)c1)N1CC=C(c2ccccc2)CC1 | – | – | -4.6 | –
CCC(C)NC(=O)CSc1nnc(-c2cc(-c3cccs3)nc3ccccc23)o1 (stereo not given) | – | – | – | –
COC(=O)c1ccccc1NC(=O)c1ccc(COc2cc(C)cc(C)c2)o1 | 31 | – | – | –
Cc1nn(C)cc1/C=N/NC(=O)c1ccc2c(c1)OCO2 | – | – | – | –
